Our source for the growth inhibition values is PubChem BioAssay (NCI).

Compounds without any hit were thinned out: in the full panel of roughly 79,000, 15% have a hit. A number with no mark means an inactive call. Active and inactive are the calls of the source. Rule as the data show it: active = growth inhibition above about 70%; inactive = the rest.

Assay [1] in a line: NCI Yeast Anticancer Drug Screen. Data for the rad50 strain (AID 155).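 Also: 0% = growth of vehicle-only cultures of the same strain.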 The settings on record: S. cerevisiae rad50 strain growth inhibition, hits give high values; at 50.0 µM unless noted. The essentials:
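Inhibition values express reduced yeast growth in compound-treated cultures relative to vehicle-treated controls.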

Assay [2] is described as follows: NCI Yeast Anticancer Drug Screen. Data for the mec2-1 strain (AID 157). The settings on record: S. cerevisiae mec2-1 strain, hits give high values; at 50.0 µM unless noted. The procedure, abridged:
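Each compound was tested on mec2-1 yeast, a strain altered in DNA damage repair or cell cycle control. Growth inhibition is reported relative to vehicle.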

Assay [3] can be described thus: NCI Yeast Anticancer Drug Screen. Data for the sgs1 mgt1 strain (AID 161).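 Also: 0% = growth of cultures given vehicle only.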 As to conditions: S. cerevisiae sgs1 mgt1 strain, hits give high values; at 50.0 µM unless noted. The procedure, abridged:
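Inhibition of yeast growth, normalised to vehicle-treated controls, is reported for a strain bearing genetic alterations in DNA damage repair.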

Assay [4] is described as follows: NCI Yeast Anticancer Drug Screen. Data for the cln2 rad14 strain (AID 165).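 Also: 0% = growth equal to vehicle treated cultures.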 As to conditions: S. cerevisiae cln2 rad14 strain, hits give high values; at 50.0 µM unless noted. The essentials: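 Test compounds were added to cln2 rad14 yeast cultures; inhibition of growth was then determined by comparison with vehicle treatment.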
Assay [5] in a line: NCI Yeast Anticancer Drug Screen. Data for the bub3 strain (AID 167). As to conditions: S. cerevisiae bub3 mutant strain, hits give high values; at 50.0 µM unless noted. The procedure, abridged: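 Steps: expose the mutant yeast strain to compound; grow alongside vehicle-treated cultures; measure growth; express inhibition against the vehicle cultures.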
Assay [6] can be described thus: NCI Yeast Anticancer Drug Screen. Data for the mlh1 rad18 strain (AID 175). The settings on record: S. cerevisiae mlh1 rad18 strain growth inhibition, hits give high values; at 50.0 µM unless noted. The procedure, abridged:
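Inhibition values reflect reduced growth of mutant yeast versus vehicle-treated controls following compound exposure; the mutations affect DNA damage repair.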

In the case of `C[N+]1(CCN=C=NC2CCCCC2)CCOCC1`, the growth inhibition in assay [1] is -11.9%; in assay [2] it was 10.8%; in assay [3], 16.9%; in assay [4], -12.2%; in assay [5] it was 17.9%; in assay [6], 14.4%.

As to `S=C(c1ccccc1)c1cccc2ccccc12`, the growth inhibition is 57% in assay [1]; 15.1% in assay [2]; 58% in assay [3]; 2.8% in assay [4]; -3.55% in assay [5]; 36.9% in assay [6].

Turning to `CC1(C)CC[C@]2(C(=O)O)CC[C@]3(C)C(=CC[C@@H]4[C@@]5(C)CC[C@H](O)C(C)(C)[C@@H]5CC[C@]43C)[C@@H]2C1`, the growth inhibition is -3.7% in assay [1]; 4.4% in assay [2]; -7.5% in assay [3]; 13.2% in assay [4]; 0.1% in assay [5]; -3.9% in assay [6].

For `CCOC(=O)C(N)CSC(=O)NC` (stereo unspecified), the growth inhibition in assay [1] was 24.9%; in assay [2] it was -3.4%; in assay [3], 16%; in assay [4], 3.2%; in assay [5] it was 20.9%; in assay [6], -49.5%.

As to `COC(=O)/C=C/c1cccnc1`, the growth inhibition in assay [1] was -16.4%; in assay [2], -28.6%; in assay [3], -36.1%; in assay [4], -22.7%; in assay [5] it was -10.3%; in assay [6] it was -12.3%.

As for `O=C1CCc2nc(-c3ccccc3)ncc21`, the growth inhibition in assay [1] is 9.25%; in assay [2], 0%; in assay [3], 1.95%; in assay [4] it was -5.55%; in assay [5], -2.2%; in assay [6], -0.8%.

For `O=S1(=O)c2ccccc2Nc2cc3ccccc3cc21`, the growth inhibition in assay [1] is 6.75%; in assay [2] it was 2.4%; in assay [3], 0.85%; in assay [4] it was -11.5%; in assay [5], -2.55%; in assay [6], 6.25%.

As to `COc1cc(O)c(C(C)=O)c(O)c1`, the growth inhibition is 9.55% in assay [1]; 16.2% in assay [2]; 9.5% in assay [3]; 16.8% in assay [4]; 29.2% in assay [5]; 18.5% in assay [6].

Consider `CC(C)=CC1C(C(=O)Oc2ccccc2C(C)C)C1(C)C` (stereo unspecified), for which the growth inhibition in assay [1] is -3.8%; in assay [2], -11.2%; in assay [3], 2.6%; in assay [4], -22.6%; in assay [5], -27%; in assay [6] it was 4.6%.

`CC1(C)C2=CC3(C)N(CN2c2ccccc21)c1ccccc1C3(C)C` (stereo unspecified): the growth inhibition in assay [1] was 17.1%; in assay [2], 24.4%; in assay [3], 18.8%; in assay [4], 7%; in assay [5] it was 12.9%; in assay [6] it was 15.9%.

As to `COC(=O)C(CCC1(C)OCCO1)C(C)=O` (stereo unspecified), the growth inhibition in assay [1] was -10.4%; in assay [2], -0.85%; in assay [3], -9%; in assay [4], 7.65%; in assay [5] it was -1.55%; in assay [6] it was -13%.

On to `COC(=O)c1[nH]nc(-c2ccccc2)c1N`, for which the growth inhibition in assay [1] was 11%; in assay [2], 2.95%; in assay [3] it was -12.8%; in assay [4], -51.8%; in assay [5], 17.4%; in assay [6], 1.9%.

For the molecule `CN(CCO)c1ccccc1`, the growth inhibition is -12.3% in assay [1]; -14.8% in assay [2]; -40.4% in assay [3]; -17.9% in assay [4]; -48.4% in assay [5]; -8% in assay [6].

Regarding `C(#Cc1ccccc1)COc1ccccc1`, the growth inhibition is 9.9% in assay [1]; 11.9% in assay [2]; -15.1% in assay [3]; 1.5% in assay [4]; 17.1% in assay [5]; -5.25% in assay [6].

On to `CCOc1c(N=Nc2cccc(Cl)c2)c(C)nn1C(N)=S`, for which the growth inhibition was 20.4% in assay [1]; 3.35% in assay [2]; 9.65% in assay [3]; -25.1% in assay [4]; -15.5% in assay [5]; 19.4% in assay [6].

For the molecule `Nc1c(Cl)ncnc1NCc1ccco1`, the growth inhibition in assay [1] was 5.25%; in assay [2], -4.2%; in assay [3] it was -13.8%; in assay [4], -13.8%; in assay [5] it was -1.05%; in assay [6], -7.85%.

For the molecule `CC(=O)Nc1cc(NC(C)=O)c2ccc(=O)[nH]c2c1O`, the growth inhibition in assay [1] was -2.9%; in assay [2] it was -3.6%; in assay [3], -3.55%; in assay [4] it was -8.25%; in assay [5] it was 15.3%; in assay [6], 5.3%.

On to `Cc1ccc(S(=O)(=O)/C=C(/SC#N)C2CCCCC2)cc1`, for which the growth inhibition was 32.5% in assay [1]; 90.6% (active) in assay [2]; 69.5% in assay [3]; 17.9% in assay [4]; 83.1% (active) in assay [5]; 79.7% (active) in assay [6].

Take `COc1ccc(C2(OC)Oc3cc(OC)ccc3-c3nc4ccccc4nc32)cc1` (stereo unspecified): the growth inhibition in assay [1] is 23.4%; in assay [2], 1.25%; in assay [3], -4.15%; in assay [4], 11.6%; in assay [5], 4.3%; in assay [6], 0.4%.

On to `CC1C(c2ccccc2)OCCN1C(=S)Nc1ccccc1` (stereo unspecified), for which the growth inhibition in assay [1] is 34.9%; in assay [2], 34.2%; in assay [3] it was 45.6%; in assay [4] it was -16.6%; in assay [5] it was 35.2%; in assay [6] it was 25.4%.

On to `O=C(CCC(=O)Nc1ccccc1C(F)(F)F)N/N=C1\C(=N\NC(=O)CCC(=O)Nc2ccccc2C(F)(F)F)C(c2ccc3c(c2)OCO3)Oc2ccccc21` (stereo unspecified), for which the growth inhibition in assay [1] was 19.4%; in assay [2], 3.4%; in assay [3] it was 1.15%; in assay [4], -11%; in assay [5] it was -5.05%; in assay [6], 4.55%.
